Test results published in the supplement of paper PMC12494721.
Structures can show the parent of a compound that is named as a salt.

Tests used:
Conditions in all cases: incubation time: 27 h, anaerobic, 37 °C;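 for the amine columns active = adjusted P below 0.05 in both replicates with a change the same way and a mean fold change under 0.8 or over 1.25; inactive = the rest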
[1] = tested on: Clostridium sporogenes DSM 1664; assay: growth (OD595) fold change vs plate DMSO controls (fold change (ratio)); higher = more growth
In short: (§1)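 Shaken 96-well cultures in mGAM, grown anaerobically for 27 h at 37 °C, were read at 595 nm. OD came from blank-subtracted readings, corrected for background with 20 µM compound solutions in water and scaled by a calibration factor of 5. Growth is the fold change versus the plate's median DMSO control. Values average 2 biological replicates, and any fold change above 1.5 is NA.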

Escherichia coli IAI1 [2] = assay: as above
In short: as §1

[3] = tested on: Klebsiella aerogenes DSM 30053; assay: as above
In short: as §1

[4] = tested on: Ruminococcus gnavus DSM 108212; assay: as above
In short: as §1

[5] = tested on: Klebsiella aerogenes DSM 30053; assay: fold change of Histamine concentration vs plate DMSO controls (fold change (ratio)); higher = more amine produced, active = hit call of the paper (significant change in both replicates, either direction)
In short: (§2)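 Amines were quantified by LC–triple-quadrupole MS in dynamic MRM mode against external calibration curves, with drift correction within each batch. The samples were whole anaerobic mGAM cultures of four gut bacterial strains, grown for 27 h at 37 °C in 80 µL wells and extracted with cold acetonitrile/methanol with 0.1% formic acid, then centrifuged. Values are reported as fold change over DMSO controls on the same plate. The mean of 2 biological replicates is given.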

[6] = tested on: Clostridium sporogenes DSM 1664; assay: fold change of Tryptamine concentration vs plate DMSO controls (fold change (ratio)); higher = more amine produced, active = hit call of the paper (significant change in both replicates, either direction)
In short: as §2

[7] = tested on: Ruminococcus gnavus DSM 108212; assay: as above
In short: as §2

Escherichia coli IAI1 [8] = assay: fold change of Putrescine concentration vs plate DMSO controls (fold change (ratio)); higher = more amine produced, active = hit call of the paper (significant change in both replicates, either direction)
In short: as §2

[9] = tested on: Klebsiella aerogenes DSM 30053; assay: as above
In short: as §2

Escherichia coli IAI1 [10] = assay: fold change of Cadaverine concentration vs plate DMSO controls (fold change (ratio)); higher = more amine produced, active = hit call of the paper (significant change in both replicates, either direction)
In short: as §2

[11] = tested on: Klebsiella aerogenes DSM 30053; assay: as above
In short: as §2

[12] = tested on: Ruminococcus gnavus DSM 108212; assay: fold change of 2-Phenylethylamine concentration vs plate DMSO controls (fold change (ratio)); higher = more amine produced, active = hit call of the paper (significant change in both replicates, either direction)
In short: as §2

Compound	growth [1]	growth (Escherichia coli IAI1 [2])	growth [3]	growth [4]	fold change of Histamine concentration [5]	fold change of Tryptamine concentration [6]	fold change of Tryptamine concentration [7]	fold change of Putrescine concentration (Escherichia coli IAI1 [8])	fold change of Putrescine concentration [9]	fold change of Cadaverine concentration (Escherichia coli IAI1 [10])	fold change of Cadaverine concentration [11]	fold change of 2-Phenylethylamine concentration [12]
O=C(O)CCc1nc(-c2ccccc2)c(-c2ccccc2)o1 [Oxaprozin] (20 µM)	1.08	1.04	0.984	1.06	1.04 (inactive)	1.03 (inactive)	1.03 (inactive)	1.01 (inactive)	1 (inactive)	0.96 (inactive)	0.979 (inactive)	1.1 (inactive)
CN1CCN(c2c(F)cc3c(=O)c(C(=O)O)cn4c3c2SCC4)CC1 [Rufloxacin] (20 µM)	0.0133	0.0641	0.299	0.953	0.201 (active)	0.0518 (active)	0.901 (inactive)	0.875 (inactive)	1.18 (inactive)	0.26 (active)	0.997 (inactive)	0.952 (inactive)
CCOC(=O)CC(=O)N1CCSC1COc1ccccc1OC (stereo not given) [Moguisteine] (20 µM)	0.961	0.997	1.02	0.951	1.02 (inactive)	1.06 (inactive)	0.978 (inactive)	0.997 (inactive)	1.01 (inactive)	1 (inactive)	0.987 (inactive)	0.994 (inactive)
CCC1(c2ccccc2)C(=O)NCNC1=O [Primidone] (20 µM)	0.938	0.953	0.991	1.01	1.09 (inactive)	0.973 (inactive)	1.02 (inactive)	0.982 (inactive)	1.03 (inactive)	0.999 (inactive)	0.981 (inactive)	1.03 (inactive)
Cc1cccn2c(=O)c(-c3nnn[nH]3)cnc12 [Pemirolast potassium] (20 µM)	0.934	0.984	0.975	0.807	1.03 (inactive)	1.02 (inactive)	1.01 (inactive)	0.994 (inactive)	1.01 (inactive)	0.992 (inactive)	1 (inactive)	1.04 (inactive)
CN1CCCN=C1/C=C/c1cccc(O)c1 [Oxantel pamoate] (20 µM)	1.1	1.04	1.03	0.853	0.924 (inactive)	1.05 (inactive)	1.06 (inactive)	1.03 (inactive)	0.967 (inactive)	1.01 (inactive)	1.01 (inactive)	1.08 (inactive)
Cc1cnc(C(=O)O)c[n+]1[O-] [Acipimox] (20 µM)	1.05	0.996	1.27	0.959	0.874 (inactive)	0.952 (inactive)	1 (inactive)	1.01 (inactive)	0.998 (inactive)	1.03 (inactive)	1.03 (inactive)	1.03 (inactive)
CNC(=O)OCc1cccc(COC(=O)NC)n1 [Pyricarbate] (20 µM)	0.9	1.02	1.03	1.02	0.976 (inactive)	0.953 (inactive)	1.03 (inactive)	1.03 (inactive)	0.995 (inactive)	1.05 (inactive)	0.995 (inactive)	1.06 (inactive)
O=C1NS(=O)(=O)c2ccccc21 [Saccharin] (50 µM)	0.975	1.02	0.976	1.11	1.01 (inactive)	1.02 (inactive)	1 (inactive)	1.05 (inactive)	1.01 (inactive)	1.06 (inactive)	0.996 (inactive)	1.02 (inactive)
NC[C@H]1O[C@H](O[C@H]2[C@H](O)[C@@H](O[C@H]3O[C@H](CO)[C@@H](O)[C@H](N)[C@H]3O)[C@H](N)C[C@@H]2N)[C@H](N)C[C@@H]1O [Tobramycin] (20 µM)	1.09	0.95	0.772	0.73	0.65 (active)	1.13 (inactive)	0.946 (inactive)	0.911 (inactive)	0.922 (inactive)	0.889 (inactive)	0.978 (inactive)	0.941 (inactive)
CN1C2CCCC1CC(NC(=O)c1nn(C)c3ccccc13)C2 (stereo not given) [Granisetron] (20 µM)	1.04	1.02	1.01	1.04	1.02 (inactive)	1.04 (inactive)	1.07 (inactive)	1.05 (inactive)	1 (inactive)	0.999 (inactive)	1.01 (inactive)	1.08 (inactive)
O=C(NCCCN1CCOCC1)c1ccc(Cl)cc1 [Eprobemide] (20 µM)	1.11	1.1	1.07	1.04	0.982 (inactive)	1.02 (inactive)	1.06 (inactive)	0.929 (inactive)	0.934 (inactive)	0.942 (inactive)	1.05 (inactive)	1.12 (inactive)
Cc1ccc(S(=O)(=O)NC(=O)NN2CCCCCC2)cc1 [Tolazamide] (20 µM)	0.935	1.09	1.04	1.19	0.975 (inactive)	1.02 (inactive)	1.14 (inactive)	1.05 (inactive)	0.974 (inactive)	1.02 (inactive)	1.02 (inactive)	1.18 (inactive)
CCCCCCOc1ccccc1C(N)=O [Exalamide] (20 µM)	1.34	0.997	1.03	1.23	0.934 (inactive)	0.949 (inactive)	0.95 (inactive)	0.952 (inactive)	1.01 (inactive)	1.03 (inactive)	0.997 (inactive)	0.936 (inactive)
CNC(C)CCC=C(C)C (stereo not given) [Isometheptene mucate] (20 µM)	0.966	0.977	1.01	1.24	1.09 (inactive)	0.944 (inactive)	1.01 (inactive)	0.979 (inactive)	1.04 (inactive)	1.01 (inactive)	1.02 (inactive)	0.954 (inactive)
CC(C)COC(=O)OCN1C(=O)CN(CCN2CC(=O)N(COC(=O)OCC(C)C)C(=O)C2)CC1=O [Sobuzoxane] (20 µM)	0.986	0.991	1.03	1.09	1 (inactive)	1.03 (inactive)	1.03 (inactive)	0.986 (inactive)	0.996 (inactive)	0.988 (inactive)	1 (inactive)	1.05 (inactive)
CN(C)CCC=C1c2ccccc2CCc2ccccc21 [Amitryptiline hydrochloride] (20 µM)	1.05	1.04	1.06	1.12	0.911 (inactive)	0.996 (inactive)	0.973 (inactive)	1.01 (inactive)	0.936 (inactive)	1.01 (inactive)	1.02 (inactive)	1.01 (inactive)
c1ccc2c(c1)CCCC2C1=NCCN1 (stereo not given) [Tetrahydrozoline hydrochloride] (20 µM)	0.99	0.997	1.01	0.897	0.99 (inactive)	1.01 (inactive)	0.993 (inactive)	1.04 (inactive)	0.992 (inactive)	0.966 (inactive)	1 (inactive)	1.01 (inactive)
C#C[C@]1(O)CC[C@H]2[C@@H]3CCC4=CC(=O)CC[C@@H]4[C@H]3CC[C@@]21CC [(D-) Norgestrel] (20 µM)	1.06	0.994	1.02	0.996	1.05 (inactive)	1.01 (inactive)	1.01 (inactive)	0.982 (inactive)	0.998 (inactive)	1.03 (inactive)	0.985 (inactive)	0.978 (inactive)
Clc1ccc(Cn2c(CN3CCCC3)nc3ccccc32)cc1 [Clemizole hydrochloride] (20 µM)	1.15	1.01	1.05	0.643	0.939 (inactive)	1.11 (inactive)	0.858 (inactive)	0.882 (inactive)	0.958 (inactive)	1.41 (active)	1.01 (inactive)	0.968 (inactive)
CN(C)CCOC(C)(c1ccccc1)c1ccccn1 (stereo not given) [Doxylamine succinate] (20 µM)	1.13	0.972	1.01	1.05	1.01 (inactive)	0.943 (inactive)	0.988 (inactive)	1.01 (inactive)	1.01 (inactive)	0.924 (inactive)	1 (inactive)	0.891 (inactive)
c1ccc(CN(CC2=NCCN2)c2ccccc2)cc1 [Antazoline hydrochloride] (20 µM)	0.903	0.968	0.958	0.834	1.06 (inactive)	0.965 (inactive)	1.06 (inactive)	0.929 (inactive)	1.01 (inactive)	1.07 (inactive)	0.998 (inactive)	1.08 (inactive)
COc1ccc2c(c1)c(CC(=O)OC/C=C(\C)CC/C=C(\C)CCC=C(C)C)c(C)n2C(=O)c1ccc(Cl)cc1 [Indometacin farnesil] (20 µM)	1.02	1.04	1.06	1.16	0.986 (inactive)	0.94 (inactive)	1.03 (inactive)	1.03 (inactive)	1.01 (inactive)	1.04 (inactive)	0.984 (inactive)	1.06 (inactive)
CNC(=C[N+](=O)[O-])NCCSCc1ccc(CN(C)C)o1 [Ranitidine hydrochloride] (20 µM)	1.07	1.01	1.07	1.47	0.953 (inactive)	1.05 (inactive)	0.99 (inactive)	0.996 (inactive)	1.01 (inactive)	1.03 (inactive)	1.02 (inactive)	0.984 (inactive)
CCC(=O)OCC(=O)[C@@]1(OC(=O)CC)[C@H](C)C[C@H]2[C@H]3[C@H]([C@@H](O)C[C@@]21C)[C@@]1(C)C=CC(=O)C=C1C[C@H]3Cl [Alclometasone dipropionate] (20 µM)	1.15	1.07	1.01	0.881	1.04 (inactive)	1 (inactive)	0.947 (inactive)	1.03 (inactive)	1.02 (inactive)	0.986 (inactive)	0.997 (inactive)	0.97 (inactive)
